Reference: ChEMBL document CHEMBL3988442, “University of Dundee, Small-Polar-MMV Screening Library” (2021)

target: T1, Aspartate--tRNA(Asp/Asn) ligase (Mycobacterium tuberculosis (strain ATCC 25618 / H37Rv)) (UniProt P9WFW3); assay: Assay for Asp RNA synthetase-1 from Mycobacterium tuberculosis; assay type: functional; parameters: scale not given: direction of the effect not stated beside the values; details: 30 µM; note: in the data most compounds retested in dose-response had high values
T1 sequence (whole entry): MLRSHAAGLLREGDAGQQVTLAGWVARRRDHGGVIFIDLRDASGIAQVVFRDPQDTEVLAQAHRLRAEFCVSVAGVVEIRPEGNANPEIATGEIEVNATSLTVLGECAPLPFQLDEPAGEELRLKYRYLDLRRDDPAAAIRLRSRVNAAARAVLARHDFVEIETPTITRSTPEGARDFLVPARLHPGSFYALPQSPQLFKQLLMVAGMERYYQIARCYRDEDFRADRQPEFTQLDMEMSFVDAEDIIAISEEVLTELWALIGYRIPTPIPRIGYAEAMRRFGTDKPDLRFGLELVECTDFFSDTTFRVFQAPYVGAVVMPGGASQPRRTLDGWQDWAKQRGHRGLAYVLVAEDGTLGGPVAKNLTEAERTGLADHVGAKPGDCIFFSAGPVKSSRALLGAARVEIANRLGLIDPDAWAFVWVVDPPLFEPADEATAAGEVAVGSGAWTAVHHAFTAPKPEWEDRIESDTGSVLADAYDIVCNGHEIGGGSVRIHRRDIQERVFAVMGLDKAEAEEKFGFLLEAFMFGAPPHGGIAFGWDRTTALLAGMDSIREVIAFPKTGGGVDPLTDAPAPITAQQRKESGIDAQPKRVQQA

| SMILES | Percent Effect [%] |
| --- | --- |
| Cc1nc2ccccc2nc1CN1CCCC1Cn1cncn1 (stereo not given) | -6.08 |
| CCOCC1CC2(CCN(C(=O)c3ccccn3)CC2)CO1 (stereo not given) | 0.961 |
| CC(C)CC(=O)N1CC[C@@H]2[C@H](CC1)N(S(C)(=O)=O)CCS2(=O)=O | -2.04 |
| CSCC(=O)N1CCCN(c2ccccc2C)CC1 | 0.55 |
| COCc1cnc2n1CCN(C(=O)C1=CCCCC1)C2C (stereo not given) | -0.348 |
| COc1ccc(C)cc1S(=O)(=O)NCC(c1cccn1C)N(C)C (stereo not given) | -4.54 |
| CCc1noc(C2CCCCN2C(=O)c2ccoc2C)n1 (stereo not given) | -4.38 |
| CC(CCc1ccco1)NC(=O)Nc1cc(C(F)(F)F)c[nH]c1=O (stereo not given) | 0.141 |
| c1cc(-c2noc(CN3CCn4c(nnc4C4CC4)C3)n2)co1 | -0.544 |
| Cc1nc(CN2CCC(N(C)Cc3noc(C(C)C)n3)C2)cs1 (stereo not given) | 8.39 |
| CN(C)CC(=O)N1CCC2(CCN(Cc3ccccn3)C2=O)C1 (stereo not given) | -3.07 |
| O=C(c1ccc[nH]1)N1CCCC2(CCN(c3ccsc3)C2=O)C1 (stereo not given) | 3.37 |
| Cc1ncnc(NCc2cc3n(n2)CCCN(S(C)(=O)=O)C3)c1C | 0.518 |
| O=C(NCc1cc[nH]n1)NCC(O)c1ccc(F)cc1F (stereo not given) | 4.01 |
| Cc1nc(C)c(CNC(=O)NC(c2nnc3n2CCC3)C(C)C)s1 (stereo not given) | 0.0985 |
| COc1cccc(C(=O)NS(=O)(=O)c2cccc(C#N)c2)c1OC | 0.0291 |
| Cc1nc(N2CC[C@@H](NC(=O)c3cnccn3)[C@H](O)C2)c2ccsc2n1 | -1.04 |
| CCOc1cc(C(=O)N2CCCC(c3noc(C)n3)C2)ccn1 (stereo not given) | 0.253 |
| CCN1CC(C(=O)NC(C)(C)CNC(=O)OC(C)(C)C)CC1=O (stereo not given) | 4.36 |
| Cn1cc(C(=O)NC2CCN(C(=O)NCC3CCSCC3)CC2)cn1 | 3.16 |

| SMILES | Percent Effect [%] |
| --- | --- |
| COCCN(C)C[C@@H]1CN(C(=O)c2ccoc2)C[C@@H]1CO | -4.07 |
| CC(C)Oc1cc(N2C[C@@H](C)O[C@@H](C)C2)nc(N)n1 | -0.457 |
| O=C(CSC1CCc2ccccc2NC1=O)NCCc1ccco1 (stereo not given) | -3.17 |
| CC(C)c1nc(CN2CCN(CC3CCCO3)CC2)cs1 (stereo not given) | -0.404 |
| Cc1nn(C)c(N(C)C)c1CNCC(O)COc1ccc(F)cc1 (stereo not given) | -7.16 |
| Cn1cccc1CCC(=O)N1CCC2(CC1)c1ccccc1CC2O (stereo not given) | 2.11 |
| Cc1cc(C(=O)N2CCc3nnc(N)cc3C2)c(C)n1-c1cccnc1 | 7.03 |
| O=C(Cc1ccccc1F)N1CCN(C(=O)c2cccc(F)c2)CC1 | 23.6 |
| CC(C)CNC(=O)CN1C=Nc2ccccc2S1(=O)=O | 5.2 |
| CCn1ccnc1CN1CCN(CC(O)Cn2cccn2)CC1 (stereo not given) | -1.83 |
| OCC1CCCN1c1cc(N2CCN(c3ccccn3)CC2)ncn1 (stereo not given) | -3.49 |
| CCc1nnsc1C(=O)N1CCOC(c2nc(C)n[nH]2)C1 (stereo not given) | -2.08 |
| Cc1cnc(CN(C)C2CCN(CCc3cnn(C)c3)C2)o1 (stereo not given) | -2.22 |
| CN(Cc1ccccn1)C1CC2(CCN(Cc3cccnc3)CC2)C1 | -2.75 |
| COc1ccc(CN2CCCCC2CNC(=O)OC(C)(C)C)cc1F (stereo not given) | -1.76 |
| Cc1ccoc1-c1nnc(CN2CCn3c(nnc3C3CC3)C2)o1 | -2.98 |
| COc1c(CNC2CCN(C(=O)C3CC3)CC2)c(C(C)C)nn1C | 1.69 |
| O=C(C1CCCCC1)N1CCC2(CCCN2CC2CC2)CC1 | 2.39 |
| CC(C)NC(=O)[C@H]1C[C@@H]2[C@@H](C1)OCCN2Cc1cnn(C)c1 | 2.71 |
| CCN(Cc1ccc2c(c1)OCO2)C(=O)CCc1c(C)nc(C)[nH]c1=O | -2.63 |

target: Shiga toxin 2 (Escherichia coli O157:H7) (UniProt P09385+P09386); assay: E. coli 0.157:H7 Shiga Toxin SOP - stx2 screening assay; assay type: functional; parameters: scale not given: direction of the effect not stated beside the values; details: 30 µM

| SMILES | Percent Effect [%] |
| --- | --- |
| Cc1nc2ccccc2nc1CN1CCCC1Cn1cncn1 (stereo not given) | 7.83 |
| CCOCC1CC2(CCN(C(=O)c3ccccn3)CC2)CO1 (stereo not given) | 5.8 |
| CC(C)CC(=O)N1CC[C@@H]2[C@H](CC1)N(S(C)(=O)=O)CCS2(=O)=O | -14.8 |
| CSCC(=O)N1CCCN(c2ccccc2C)CC1 | -18.5 |
| COCc1cnc2n1CCN(C(=O)C1=CCCCC1)C2C (stereo not given) | -61.5 |
| COc1ccc(C)cc1S(=O)(=O)NCC(c1cccn1C)N(C)C (stereo not given) | 2.58 |
| CCc1noc(C2CCCCN2C(=O)c2ccoc2C)n1 (stereo not given) | -33.6 |
| CC(CCc1ccco1)NC(=O)Nc1cc(C(F)(F)F)c[nH]c1=O (stereo not given) | 36.5 |
| c1cc(-c2noc(CN3CCn4c(nnc4C4CC4)C3)n2)co1 | 0.987 |
| Cc1nc(CN2CCC(N(C)Cc3noc(C(C)C)n3)C2)cs1 (stereo not given) | -23.4 |
| CN(C)CC(=O)N1CCC2(CCN(Cc3ccccn3)C2=O)C1 (stereo not given) | 9.53 |
| O=C(c1ccc[nH]1)N1CCCC2(CCN(c3ccsc3)C2=O)C1 (stereo not given) | 3.06 |
| Cc1ncnc(NCc2cc3n(n2)CCCN(S(C)(=O)=O)C3)c1C | 12.4 |
| O=C(NCc1cc[nH]n1)NCC(O)c1ccc(F)cc1F (stereo not given) | -25 |
| Cc1nc(C)c(CNC(=O)NC(c2nnc3n2CCC3)C(C)C)s1 (stereo not given) | -7.7 |
| COc1cccc(C(=O)NS(=O)(=O)c2cccc(C#N)c2)c1OC | 2.55 |
| Cc1nc(N2CC[C@@H](NC(=O)c3cnccn3)[C@H](O)C2)c2ccsc2n1 | -6.15 |
| CCOc1cc(C(=O)N2CCCC(c3noc(C)n3)C2)ccn1 (stereo not given) | 28.1 |
| CCN1CC(C(=O)NC(C)(C)CNC(=O)OC(C)(C)C)CC1=O (stereo not given) | 15.4 |
| Cn1cc(C(=O)NC2CCN(C(=O)NCC3CCSCC3)CC2)cn1 | -2.79 |

| SMILES | Percent Effect [%] |
| --- | --- |
| COCCN(C)C[C@@H]1CN(C(=O)c2ccoc2)C[C@@H]1CO | 15.1 |
| CC(C)Oc1cc(N2C[C@@H](C)O[C@@H](C)C2)nc(N)n1 | 0.94 |
| O=C(CSC1CCc2ccccc2NC1=O)NCCc1ccco1 (stereo not given) | -9.27 |
| CC(C)c1nc(CN2CCN(CC3CCCO3)CC2)cs1 (stereo not given) | 12 |
| Cc1nn(C)c(N(C)C)c1CNCC(O)COc1ccc(F)cc1 (stereo not given) | 8.48 |
| Cn1cccc1CCC(=O)N1CCC2(CC1)c1ccccc1CC2O (stereo not given) | -22.3 |
| Cc1cc(C(=O)N2CCc3nnc(N)cc3C2)c(C)n1-c1cccnc1 | -28.4 |
| O=C(Cc1ccccc1F)N1CCN(C(=O)c2cccc(F)c2)CC1 | -39.5 |
| CC(C)CNC(=O)CN1C=Nc2ccccc2S1(=O)=O | 32.2 |
| CCn1ccnc1CN1CCN(CC(O)Cn2cccn2)CC1 (stereo not given) | -31.5 |
| OCC1CCCN1c1cc(N2CCN(c3ccccn3)CC2)ncn1 (stereo not given) | 32.6 |
| CCc1nnsc1C(=O)N1CCOC(c2nc(C)n[nH]2)C1 (stereo not given) | -18.3 |
| Cc1cnc(CN(C)C2CCN(CCc3cnn(C)c3)C2)o1 (stereo not given) | 9.7 |
| CN(Cc1ccccn1)C1CC2(CCN(Cc3cccnc3)CC2)C1 | -14.8 |
| COc1ccc(CN2CCCCC2CNC(=O)OC(C)(C)C)cc1F (stereo not given) | 6.58 |
| Cc1ccoc1-c1nnc(CN2CCn3c(nnc3C3CC3)C2)o1 | -36.6 |
| COc1c(CNC2CCN(C(=O)C3CC3)CC2)c(C(C)C)nn1C | 29.5 |
| O=C(C1CCCCC1)N1CCC2(CCCN2CC2CC2)CC1 | -6.44 |
| CC(C)NC(=O)[C@H]1C[C@@H]2[C@@H](C1)OCCN2Cc1cnn(C)c1 | -17.8 |
| CCN(Cc1ccc2c(c1)OCO2)C(=O)CCc1c(C)nc(C)[nH]c1=O | 29.9 |
